From PubChem
The list is not random: actives were taken first. Their share in the collection is about 6.1%.
D3 antag: antagonists of human D3 dopamine receptor; P35462; D3R cells, DiscoveRx beta-arrestin luminescence, antagonist mode; stronger effect = lower value; max response, negative = inhibition, %; actives 2.5% (n = 360,000); AID 652054; in the data active = max response below about -50%; inconclusive = no clear call, values can overlap the other calls; also: % is scaled to controls: 0 for no effect and ±100 for the full control effect
Target sequence (P35462 whole entry, looked up): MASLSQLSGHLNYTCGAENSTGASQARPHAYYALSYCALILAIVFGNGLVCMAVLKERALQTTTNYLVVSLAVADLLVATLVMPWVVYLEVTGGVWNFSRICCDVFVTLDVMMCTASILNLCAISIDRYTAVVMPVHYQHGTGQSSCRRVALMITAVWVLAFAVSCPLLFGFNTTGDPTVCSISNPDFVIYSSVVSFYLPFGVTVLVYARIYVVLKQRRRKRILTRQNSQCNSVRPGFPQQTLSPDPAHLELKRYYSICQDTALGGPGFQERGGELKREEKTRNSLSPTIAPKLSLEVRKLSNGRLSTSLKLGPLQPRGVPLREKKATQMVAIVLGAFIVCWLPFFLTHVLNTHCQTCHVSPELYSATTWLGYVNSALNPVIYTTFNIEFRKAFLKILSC
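Cells plated overnight at 1500 cells/well, then exposed to library compounds with dopamine controls for 90 minutes at 37 degrees C. DiscoveRx reagent added for 30–60 minutes at room temperature; luminescence read, quantitative HTS format.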
D3 ag: activates the human D3 dopamine receptor | P35462 | D3R DiscoveRx beta-arrestin cells, luminescence, 90 min | max activation, % | actives 0.58% (n = 410,000); in the data active = max activation above about 30%; also: 0% is about no effect
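Agonist mode: compounds and dopamine controls were applied to plated cells for 90 min at 37 degrees C after an overnight attachment at 1500 cells/well. Luminescent read-out followed 30 - 60 minutes at room temperature with DiscoveRx detection reagent.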
ERG-DNA inh: ERG Ets/DNA interaction inhibition. fluorescence polarization, His-ERG Ets domain / labelled DNA. P11308. Potency, µM (titrated, usually from 76.9 µM), inactives show at the highest dose FP activity, negative = inhibition, most hits filed as inhibitors. actives 0.028% (n = 370,000); active = well fitted inhibition curve with a large enough effect in the polarisation, with a control signal flat; inconclusive = small, poorly fitted or top-dose-only effect, or effect the other way, or a change in a side signal; inactive = no such curve, though single readings can be large or run the other way; the % refers to the polarisation;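 also: polarization taken with two DNA probes labelled with fluorescein and Texas red; potency is read from the fitted curve at half-maximal effect; % of control where 0% means no effect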
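His-tagged ERG Ets domain (1 uM in the protein solution; 300mM KCl, 50mM Tris-HCl, 1mM EDTA, 1mM DTT, pH 7.5) received compound, then a probe mix of 5 nM fluorescein-DNA and 100nM Texas-615-DNA. Fluorescence polarization was read for both dyes.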
D1 antagonist: antagonists of human D1 dopamine receptor; AID 504652; P21728; actives 3.2% (n = 360,000); HEK293 TREx D1 cells, calcium flux, dopamine EC80; stronger effect = lower value; activity change, negative = inhibition, % at 10 µM; in the data active = activity change below about -30%; also: % is scaled to controls: 0 for no effect and ±100 for the full control effect
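After overnight tetracycline induction at 30 C, force-coupled D1 HEK293 cells took up a no-wash calcium dye at room temperature. Compounds were added and monitored 180 s, and the response to EC80 dopamine was then recorded.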
D1 ag: human D1 receptor agonism. activation, % at 2 µM. actives 1% (n = 360,000). P21728. HEK293 T-REx D1 cells, calcium flux, agonist mode. AID 504660; in the data active = activation above about 30%; also: 0% is about no effect
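Agonism was scored from calcium flux recorded over 180 s (1 read/s) after pintool compound addition, following a 10-cycle baseline. Cells were inducible force-coupled HEK293 TREx D1, plated overnight at 30 C and loaded with no-wash calcium dye.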
D1 potentiator: enhances dopamine response at the human D1 receptor; P21728; HEK293 TREx D1 cells, calcium flux, dopamine EC20 potentiation; potentiation, % at 10 µM; actives 0.036% (n = 360,000); AID 504651; in the data active = potentiation above about 30%; also: 0% is about no effect
Active calls of the source: *.

For CC1(C(=O)N2CCC(CC3CC(c4cccc(Br)c4)=NO3)(C(=O)NCC3CCCCC3)CC2)CC1 (stereo unspecified) the results were D3 antag 0.0, D3 ag -11.1, ERG-DNA inh 6.0%, D1 antagonist 7.7, D1 ag 2.8 and D1 potentiator 0.4.
Screening CCC1CN(C(=O)N2CCC(C(=O)NCc3ccccc3OC)CC2)c2ccccc2O1 (stereo unspecified) returned D3 antag -12.8, D3 ag 0.9, ERG-DNA inh 10.5%, D1 antagonist 2.0, D1 ag 4.2 and D1 potentiator -0.7.
For CCCN1C(=O)/C(=C/c2ccc(N3CCOCC3)cc2)NC1=S the results were D3 antag -0.5, D3 ag 1.4, ERG-DNA inh 15.0%, D1 antagonist 5.1, D1 ag 132.5* and D1 potentiator -1.2.
For Brc1cccc(OCCCN2CCCCCC2)c1 the results were D3 antag -73.6*, D3 ag -17.4, ERG-DNA inh 2.2%, D1 antagonist -7.1, D1 ag 8.1 and D1 potentiator -13.9.
CCOC(=O)Nc1ccc2c(c1)N(C(=O)CCN1CCN(C)CC1)c1ccccc1S2 was read as D3 antag 7.0, D3 ag -13.4, ERG-DNA inh -3.3%, D1 antagonist 5.2, D1 ag -0.6 and D1 potentiator 0.1.
`Cc1ccc(OCCn2c(C)c(/C=N/n3cnnc3)c3ccccc32)cc1` gave D3 antag 0.0, D3 ag 0.3, ERG-DNA inh 7.9%, D1 antagonist -33.6*, D1 ag 3.4 and D1 potentiator -12.2.
Cc1cc(Br)ccc1NC(=O)CNC(=O)CN1C(=O)NC2(CCCCCC2)C1=O was read as D3 antag -21.8, D3 ag -8.0, D1 antagonist -4.4, D1 ag 0.1 and D1 potentiator -7.9.
Screening CN(N=Nc1ccc([N+](=O)[O-])cc1)c1ccccc1 returned D3 antag 12.1, D3 ag -0.8, ERG-DNA inh 11.8%, D1 antagonist -0.7, D1 ag 1.9 and D1 potentiator -2.0.
CCc1ccc(C2C(C#N)=C(N)C(C#N)(C#N)C3=CCC(C(C)(C)C)CC32)cc1 (stereo unspecified) was read as D3 antag -93.4*, D3 ag -11.9, ERG-DNA inh -2.4%, D1 antagonist 3.7, D1 ag -0.5 and D1 potentiator -1.7.
`COc1cccc(-c2cc(C(F)(F)F)n3nc(C(=O)N4CCCCC4c4cccnc4)cc3n2)c1` (stereo unspecified) gave D3 antag 16.1, D3 ag 20.6, ERG-DNA inh 0.1%, D1 antagonist -49.1*, D1 ag 1.1 and D1 potentiator -10.9.
CSc1sc(-c2nnc(SCC(=O)Nc3ccccc3)n2C)c2c1C=CCC2 was read as D3 antag -9.8, D3 ag -9.9, ERG-DNA inh 16.5%, D1 antagonist -36.4*, D1 ag 1.6 and D1 potentiator -0.9.
`C=CCNc1nc(Nc2ccc(-c3nc4ccccc4o3)cc2)nc(N2CCOCC2)n1` gave D3 antag 7.6, D3 ag 33.2*, D1 antagonist -3.4, D1 ag 0.0 and D1 potentiator 2.0.
`C=C1C(=O)C23C(O)C1CCC2C12CCCC(C)(COC(C)=O)C1C(O)C3(O)OC2` (stereo unspecified) gave D3 antag -95.0* and D3 ag -13.4.
Screening O=C(N/N=C/c1ccc(O)cc1O)C(=O)N/N=C/c1ccc(O)cc1O returned D3 antag 5.1, D3 ag 39.5*, ERG-DNA inh -4.6%, D1 antagonist 9.2, D1 ag 11.5 and D1 potentiator 3.4.
`O=C1C(Cc2ccccc2)Nc2ncnc(N3CCCCC3)c2N1Cc1ccc(Br)cc1` (stereo unspecified) gave D3 antag -98.5*, D3 ag -45.7 and ERG-DNA inh -3.8%.
CCCCn1c(N)c(N(CCOC)C(=O)c2ccc(Cl)c(S(=O)(=O)N3CCCC3)c2)c(=O)[nH]c1=O was read as D3 antag 4.5, D3 ag 0.1, ERG-DNA inh -4.1%, D1 antagonist -0.7, D1 ag 2.7 and D1 potentiator -9.9.
`CS(=O)(=O)N1CCCC(C(=O)NCCCN2CCN(Cc3ccccc3)CC2)C1` (stereo unspecified) gave D3 antag -27.9, D3 ag -19.1, ERG-DNA inh -4.4%, D1 antagonist 7.5, D1 ag 2.9 and D1 potentiator -7.0.
For O=C(NC1CCCC1)C(c1cccs1)N(C(=O)c1ccco1)c1ccc2c(c1)OCCO2 (stereo unspecified) the results were D3 antag inconclusive, D3 ag 1.8, ERG-DNA inh -0.1%, D1 antagonist -9.4, D1 ag -1.0 and D1 potentiator 1.1.
Screening CCOc1ccc(CCNS(=O)(=O)c2cc(Br)cc3c2N(C(C)=O)CC3)cc1OCC returned D3 ag -17.4, ERG-DNA inh 1.9%, D1 antagonist 2.7, D1 ag 0.1 and D1 potentiator -3.9.
O=C(Cn1c(C(=O)NCC2CCCO2)cc2sccc21)c1ccccc1 (stereo unspecified) was read as D3 antag 12.3, D3 ag 8.0, ERG-DNA inh -2.8%, D1 antagonist -50.4*, D1 ag 1.1 and D1 potentiator -5.2.
For O=C(c1ccc([N+](=O)[O-])cc1)N1CCc2ccccc2C1 the results were D3 antag 3.7, D3 ag 8.1, ERG-DNA inh 3.6%, D1 antagonist -6.8, D1 ag 1.0 and D1 potentiator -5.7.
Screening CC(C)NC(=O)NC(=O)COC(=O)/C=C/c1ccc2c(c1)OCO2 returned D3 antag 1.3, D3 ag -0.6, ERG-DNA inh -3.7%, D1 antagonist -30.4*, D1 ag 1.1 and D1 potentiator -0.7.
Screening COc1ccc(CNC(=O)C2CCCN(c3nnc(C)c4c(C)n(-c5ccc(C)cc5)nc34)C2)cc1 (stereo unspecified) returned D3 ag 10.9, ERG-DNA inh -3.5%, D1 antagonist 21.2, D1 ag 5.2 and D1 potentiator -1.4.
For COc1cc(/C=C2\CCC(C3CCCC3)C2=O)cc(OC)c1OC (stereo unspecified) the results were D3 antag 0.0, D3 ag 4.7, ERG-DNA inh -4.4%, D1 antagonist -26.4, D1 ag 2.3 and D1 potentiator -1.8.
COC(=O)[C@@H]1[C@H]2C[C@H]3c4[nH]c5ccccc5c4CCN3C[C@@H]2CC[C@@H]1O was read as D3 antag -78.5*, D3 ag -80.1, ERG-DNA inh -15.7%, D1 antagonist -4.7, D1 ag 0.3 and D1 potentiator -7.7.
Screening COc1cc(NC(=O)Nc2nnc([C@@H]3C[C@H](O)[C@@H](CO)O3)s2)cc(OC)c1OC returned D3 antag -14.0 and D3 ag 4.9.
